Outcome and AC50 data for five compounds are collected here from PubChem BioAssay (EPA / NIEHS).

A short description of experiment [1]: ATG_M_61_CIS: Attagene CIS-FACTORIAL HepG2 Assay for M61 Transcription Factor (Internal Marker) (AID 2282937; active = hit-call score of the fitted dose curve at least 0.9, where 1 is the maximum; inactive = score below 0.9). Conditions: HepG2 Attagene CIS-FACTORIAL M61 internal marker reporter; actives raise or lower the signal. In outline:
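Fluorescence from labelled cDNA fragments, separated by capillary electrophoresis, quantifies reporter induction. HepG2 cells bearing transiently transfected cis-promoter MRTUs were incubated with test chemical for 24 h; DMSO defined baseline for gain/loss fitting.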

A short description of experiment [2]: ATG_EGR_CIS: Attagene CIS-FACTORIAL HepG2 Assay for human Early Growth Response 1 (EGR1) (AID 2282938; active = hit-call score of the fitted dose curve at least 0.9, where 1 is the maximum; inactive = score below 0.9). Conditions: HepG2 Attagene CIS-FACTORIAL EGR reporter mRNA; actives raise or lower the signal. In outline: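 Cell-based multiplex transcription assay: HepG2 carrying transfected cis-element reporter units, 24 h chemical treatment. Fluorescence from capillary electrophoresis of RT-PCR products gives mRNA levels; fitting is bidirectional relative to DMSO.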

Experiment [3] in a line: ATG_GRE_CIS: Attagene CIS-FACTORIAL HepG2 Assay for human Glucocorticoid Response Elements (GRE) (AID 2282947; active = hit-call score of the fitted dose curve at least 0.9, where 1 is the maximum; inactive = score below 0.9). Conditions: HepG2 GRE cis-reporter, Attagene multiplex mRNA; actives raise or lower the signal. In outline:
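Assay uses human hepatoma HepG2 cells transfected with cis-promoter reporter units, exposed 24 h. mRNA from reporters detected by RT-PCR plus capillary electrophoresis; DMSO serves as negative control and baseline.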

Experiment [4] in a line: ATG_PPRE_CIS: Attagene CIS-FACTORIAL HepG2 Assay for human Peroxisome Proliferator-activated Response Element (PPRE) (AID 2282958; active = hit-call score of the fitted dose curve at least 0.9, where 1 is the maximum; inactive = score below 0.9). Conditions: HepG2 PPRE cis-element reporter, Attagene transcription factor profiling; actives raise or lower the signal. In outline: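 Multiplexed reporter transcription units under cis-regulatory promoters were transfected into HepG2 cells to capture endogenous factor activity. A 24 h incubation preceded RNA isolation and fluorescent RT-PCR fragment analysis.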

Experiment [5] can be described thus: ATG_RORE_CIS: Attagene CIS-FACTORIAL HepG2 Assay for human RAR-related Orphan Receptor Element (RORE) (AID 2282959; active = hit-call score of the fitted dose curve at least 0.9, where 1 is the maximum; inactive = score below 0.9). Conditions: HepG2 Attagene cis-factorial RORE reporter, mRNA; actives raise or lower the signal. In outline:
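Fluorescence intensity of reporter-specific cDNA fragments, separated by capillary electrophoresis, gives the signal. Source: HepG2 liver cells transiently transfected with cis-element reporters and exposed 24 h; DMSO-normalized bidirectional fit.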

A short description of experiment [6]: ATG_TGFb_CIS: Attagene CIS-FACTORIAL HepG2 Assay for human Transforming Growth Factor (TGF) (AID 2282967; active = hit-call score of the fitted dose curve at least 0.9, where 1 is the maximum; inactive = score below 0.9). Conditions: HepG2 Attagene CIS TGFb reporter, mRNA transcription; actives raise or lower the signal. In outline: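 After a 24-hour incubation with compound, transfected HepG2 cells were lysed for RNA; reporter cDNA was amplified, fluorescently end-labeled and separated by CE. DMSO served as baseline for bidirectional fits.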

The nature of experiment [7]: ATG_M_19_TRANS: Attagene TRANS-FACTORIAL HepG2 Assay for M19 Transcription Factor (Internal Marker) (AID 2282974). Conditions: HepG2 Attagene TRANS-FACTORIAL M19 internal marker reporter. The gist of the method:
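Measured here: internal-marker reporter transcript from HepG2 cells transfected with MRTUs, harvested at 24 h. cDNA PCR products were 6-FAM labelled by primer extension, cut with HpaI for 2 h at 37 C, and resolved by CE.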

Experiment [8] concerns the target Hepatocyte nuclear factor 4-alpha (Homo sapiens) (UniProt P41235). As to the kind of experiment: ATG_HNF4a_TRANS: Attagene TRANS-FACTORIAL HepG2 Assay for human Hepatocyte Nuclear Factor 4 alpha (HNF4a) (AID 2282982). Conditions: HepG2 HNF4a transactivation reporter, mRNA readout. In outline:
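Transfected HepG2 reporter cells are dosed for 24 h; reporter RNA is reverse-transcribed, amplified, fluorescently labelled and HpaI-digested before CE sizing. Positive-direction fit against DMSO.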

Experiment [9] is described as follows: ATG_M_06_TRANS: Attagene TRANS-FACTORIAL HepG2 Assay for M06 Transcription Factor (Internal Marker) (AID 2282983). Conditions: HepG2 Attagene TRANS M06 internal marker reporter. In outline: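 HepG2 cells transiently transfected with multiplexed GAL4-UAS reporter transcription units; after 24 h compound exposure, reporter mRNA measured by RT-PCR, FAM-labelled primer extension, HpaI digestion and capillary electrophoresis. Gain-of-signal fitted versus DMSO baseline; background control readout.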

The nature of experiment [10]: ATG_NFI_CIS: Attagene CIS-FACTORIAL HepG2 Assay for human Nuclear Factor I (NFI) (AID 2282989; active = hit-call score of the fitted dose curve at least 0.9, where 1 is the maximum; inactive = score below 0.9). Conditions: HepG2 cis-regulatory reporter, NFI response element transcription; actives raise or lower the signal. The gist of the method: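 Reporter transcription driven by endogenous transcription factors in HepG2 cells; 24 h treatment. Quantitation by labelled RT-PCR fragments on capillary electrophoresis, gain- or loss-of-signal relative to DMSO.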

For experiment [11], the target named is Nuclear receptor subfamily 1 group I member 2 (Homo sapiens) (UniProt O75469). As to the kind of experiment: ATG_PXR_TRANS: Attagene TRANS-FACTORIAL HepG2 Assay for human Pregnane X Receptor (PXR) (AID 2283008). The gist of the method:
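Measures mRNA induction of a GAL4-UAS-driven reporter in human HepG2 cells transiently expressing PXR fused to Gal4, following 24 h treatment. DMSO served as negative control and baseline.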

The target of experiment [12] is human Retinoid X Receptor beta (RXRb), RXRB (gene 6257) (UniProt P28702). As to the kind of experiment: ATG_RXRb_TRANS: Attagene TRANS-FACTORIAL HepG2 Assay for human Retinoid X Receptor beta (RXRb) (AID 2283013). The gist of the method:
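HepG2 cells transiently transfected with multiplexed reporter units driven by GAL4-UAS and exogenous chimeric NR-Gal4 proteins; treated 24 h. Reporter mRNA measured by RT-PCR, 6-FAM labelling and capillary electrophoresis; gain-of-signal fitted versus DMSO baseline.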

Experiment [13] concerns the target Cellular tumor antigen p53 (Homo sapiens) (UniProt P04637). As to the kind of experiment: TOX21_p53_BLA_p2_ratio: Tox21 HCT-116 p53 Agonism Beta-lactamase Assay, Ratio, Phase 2 (AID 2283592). In outline:
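HCT116 cells carrying a p53-responsive beta-lactamase reporter were plated, incubated 5 h at 37C, then dosed with compounds in DMSO (217-fold dilution) for 16 h. CCF4-AM substrate was added for 2 h at room temperature; the 460/530 nm emission ratio gave gain-of-signal activity relative to DMSO.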

The target is the same in experiment [14]. As to the kind of experiment: TOX21_p53_BLA_p3_ratio: Tox21 HCT-116 p53 Agonism Beta-lactamase Assay, Ratio, Phase 3 (AID 2283596). The gist of the method:
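HCT116 p53-bla cells (4000/well) given compound in DMSO (217-fold dilution) after 5 h, incubated 16 h at 37C. CCF4-AM substrate 2 h at room temperature; 460/530 nm emission ratio, gain fitted against DMSO.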

The target is the same in experiment [15]. As to the kind of experiment: TOX21_p53_BLA_p5_ratio: Tox21 HCT-116 p53 Agonism Beta-lactamase Assay, Ratio, Phase 5 (AID 2283599). In outline:
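Beta-lactamase reporter ratio (blue 460 nm over green 530 nm, 405 nm excitation) after 2 h CCF4-AM loading, in HCT-116 cells exposed 16 h at 37 C to compounds pinned at 217-fold dilution. Increases relative to DMSO baseline scored.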

The nature of experiment [16]: TOX21_p53_BLA_p5_viability: Viability Assessment in the Tox21 HCT-116 p53 Agonism Beta-lactamase Assay, Phase 5 (AID 2283600). In outline:
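Cells were plated at 4000/well, rested 5 h at 37C, then given compounds in DMSO (217-fold dilution) for 16 h at 37C, 5% CO2. Following the CCF4-AM beta-lactamase read, CellTiter-Glo was added and luminescence was read after 30 min at room temperature.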

The target in experiment [17] is Cellular tumor antigen p53 (Homo sapiens) (UniProt P04637). As to the kind of experiment: TOX21_p53_BLA_p4_ratio: Tox21 HCT-116 p53 Agonism Beta-lactamase Assay, Ratio, Phase 4 (AID 2283601). In outline: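 Signal is the blue/green (460nm/530nm) ratio of cleaved versus uncleaved CCF4-AM substrate, read after 2 h substrate loading. Cells were HCT116 carrying the p53-responsive beta-lactamase reporter, dosed 16 h at 37C, 5% CO2; CellTiter-Glo measured in parallel.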

Experiment [18] has as its target Nuclear respiratory factor 1 (Homo sapiens) (UniProt Q16656). As to the kind of experiment: ATG_NRF1_CIS: Attagene CIS-FACTORIAL HepG2 Assay for human Nuclear Respiratory Factor 1 (NRF1) Orphan Gene (AID 2282987; active = hit-call score of the fitted dose curve at least 0.9, where 1 is the maximum; inactive = score below 0.9). Conditions: HepG2 NRF1 cis-element reporter, Attagene multiplex; actives raise or lower the signal. In outline: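 Transcriptional reporter readout, one component of a 52-endpoint multiplexed HepG2 panel. Exposure 24 h; mRNA detected via RT-PCR and fluorescent capillary electrophoresis; fitting in both directions against DMSO.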

The target of experiment [19] is Retinoic acid receptor RXR-alpha (Homo sapiens) (UniProt P19793). As to the kind of experiment: ATG_RXRa_TRANS: Attagene TRANS-FACTORIAL HepG2 Assay for human Retinoid X Receptor alpha (RXRa) (AID 2283012). The gist of the method:
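HepG2 cells transiently transfected with multiplexed GAL4-UAS reporter units and chimeric NR-GAL4 fusions, dosed 24 h. Reporter mRNA measured by RT-PCR, FAM labelling, HpaI digestion and capillary electrophoresis; gain-of-signal fitted relative to DMSO baseline.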

A short description of experiment [20]: ATG_M_06_CIS: Attagene CIS-FACTORIAL HepG2 Assay for M06 Transcription Factor (Internal Marker) (AID 2282950; active = hit-call score of the fitted dose curve at least 0.9, where 1 is the maximum; inactive = score below 0.9). Conditions: HepG2 Attagene CIS-FACTORIAL M06 internal marker reporter; actives raise or lower the signal. In outline: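 One of many multiplexed endpoints: HepG2 reporter mRNA after 24 h dosing, detected by RT-PCR and capillary electrophoresis fluorescence; gain or loss of signal analysed against DMSO.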

By AC50 is commonly meant the concentration giving half of the maximal activity seen.

Inconclusive results are not listed. A structure can be active in one record and inactive in another. Activity calls are given as the source filed them. Rule for the calls, unless noted: active = hit-call score of the fitted dose curve at least 0.9, where 1 is the maximum; inconclusive = response in the unintended direction; inactive = score below 0.9.

Hepatocyte nuclear factor 4-alpha (Homo sapiens), sequence (P41235 whole entry, looked up): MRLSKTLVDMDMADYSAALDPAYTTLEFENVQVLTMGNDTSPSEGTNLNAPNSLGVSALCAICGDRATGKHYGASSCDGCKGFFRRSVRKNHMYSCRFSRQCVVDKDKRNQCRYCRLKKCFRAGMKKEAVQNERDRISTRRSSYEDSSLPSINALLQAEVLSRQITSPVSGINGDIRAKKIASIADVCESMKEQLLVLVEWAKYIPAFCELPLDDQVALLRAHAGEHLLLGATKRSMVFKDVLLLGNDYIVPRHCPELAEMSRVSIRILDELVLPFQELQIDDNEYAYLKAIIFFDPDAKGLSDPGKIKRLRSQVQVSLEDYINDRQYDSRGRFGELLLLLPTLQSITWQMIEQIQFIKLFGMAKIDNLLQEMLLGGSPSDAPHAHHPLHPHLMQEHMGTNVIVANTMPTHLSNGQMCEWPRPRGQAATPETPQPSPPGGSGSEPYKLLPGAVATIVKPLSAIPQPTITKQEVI
Nuclear receptor subfamily 1 group I member 2 (Homo sapiens), sequence (O75469 whole entry, looked up, the tested form may be a part): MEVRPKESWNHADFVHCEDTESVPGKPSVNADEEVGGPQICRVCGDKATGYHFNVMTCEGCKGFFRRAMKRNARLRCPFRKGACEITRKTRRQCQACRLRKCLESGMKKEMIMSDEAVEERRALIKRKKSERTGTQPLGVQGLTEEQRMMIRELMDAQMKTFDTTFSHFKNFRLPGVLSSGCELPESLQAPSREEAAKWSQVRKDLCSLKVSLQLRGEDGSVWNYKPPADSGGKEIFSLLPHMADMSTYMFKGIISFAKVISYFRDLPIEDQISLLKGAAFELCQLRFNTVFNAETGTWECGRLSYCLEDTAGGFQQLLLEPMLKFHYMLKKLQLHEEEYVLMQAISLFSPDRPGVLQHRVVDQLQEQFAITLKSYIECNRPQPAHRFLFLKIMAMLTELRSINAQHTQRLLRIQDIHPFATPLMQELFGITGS
human Retinoid X Receptor beta (RXRb), RXRB (gene 6257), sequence (P28702 whole entry, looked up, the tested form may be a part): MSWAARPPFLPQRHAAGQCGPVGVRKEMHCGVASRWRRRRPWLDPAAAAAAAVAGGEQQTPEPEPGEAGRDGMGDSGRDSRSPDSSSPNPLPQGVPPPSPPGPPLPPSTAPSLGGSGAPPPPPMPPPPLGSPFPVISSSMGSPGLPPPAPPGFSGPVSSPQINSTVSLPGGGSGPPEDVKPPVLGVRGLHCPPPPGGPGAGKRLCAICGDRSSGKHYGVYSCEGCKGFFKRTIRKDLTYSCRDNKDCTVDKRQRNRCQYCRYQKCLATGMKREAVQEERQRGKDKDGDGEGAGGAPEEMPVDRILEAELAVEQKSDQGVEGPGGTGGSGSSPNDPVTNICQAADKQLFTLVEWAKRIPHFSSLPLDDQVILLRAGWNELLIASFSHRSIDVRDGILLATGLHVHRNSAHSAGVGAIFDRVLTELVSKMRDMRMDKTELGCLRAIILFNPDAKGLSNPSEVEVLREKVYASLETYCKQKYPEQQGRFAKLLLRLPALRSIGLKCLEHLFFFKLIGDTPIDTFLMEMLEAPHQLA
Retinoic acid receptor RXR-alpha (Homo sapiens), sequence (P19793 whole entry, looked up, the tested form may be a part): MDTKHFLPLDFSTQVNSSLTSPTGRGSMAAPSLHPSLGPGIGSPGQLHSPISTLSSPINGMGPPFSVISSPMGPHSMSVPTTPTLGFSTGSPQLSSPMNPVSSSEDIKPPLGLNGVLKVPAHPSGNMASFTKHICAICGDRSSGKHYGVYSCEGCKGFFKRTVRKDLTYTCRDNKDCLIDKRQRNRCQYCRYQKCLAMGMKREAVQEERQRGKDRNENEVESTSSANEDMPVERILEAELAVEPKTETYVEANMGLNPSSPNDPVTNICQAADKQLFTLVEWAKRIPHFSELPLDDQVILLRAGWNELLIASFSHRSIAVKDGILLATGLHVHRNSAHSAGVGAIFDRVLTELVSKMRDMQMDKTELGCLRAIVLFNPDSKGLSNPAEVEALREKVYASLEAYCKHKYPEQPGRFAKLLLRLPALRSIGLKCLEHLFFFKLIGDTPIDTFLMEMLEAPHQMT
Nuclear respiratory factor 1 (Homo sapiens), sequence (Q16656 whole entry, looked up): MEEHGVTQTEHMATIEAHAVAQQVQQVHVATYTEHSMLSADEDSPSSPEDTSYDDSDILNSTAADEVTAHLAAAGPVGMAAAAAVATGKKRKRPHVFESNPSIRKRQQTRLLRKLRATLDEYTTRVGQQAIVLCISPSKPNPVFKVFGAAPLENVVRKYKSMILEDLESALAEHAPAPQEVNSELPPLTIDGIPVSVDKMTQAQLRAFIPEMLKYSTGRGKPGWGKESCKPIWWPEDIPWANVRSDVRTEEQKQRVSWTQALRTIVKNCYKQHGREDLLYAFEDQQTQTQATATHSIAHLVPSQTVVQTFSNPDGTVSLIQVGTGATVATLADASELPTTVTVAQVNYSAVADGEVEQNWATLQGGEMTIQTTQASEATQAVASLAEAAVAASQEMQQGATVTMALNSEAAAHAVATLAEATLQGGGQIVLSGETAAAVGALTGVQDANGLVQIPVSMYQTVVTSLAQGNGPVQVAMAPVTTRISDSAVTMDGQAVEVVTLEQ
Cellular tumor antigen p53 (Homo sapiens), sequence (P04637 whole entry, looked up): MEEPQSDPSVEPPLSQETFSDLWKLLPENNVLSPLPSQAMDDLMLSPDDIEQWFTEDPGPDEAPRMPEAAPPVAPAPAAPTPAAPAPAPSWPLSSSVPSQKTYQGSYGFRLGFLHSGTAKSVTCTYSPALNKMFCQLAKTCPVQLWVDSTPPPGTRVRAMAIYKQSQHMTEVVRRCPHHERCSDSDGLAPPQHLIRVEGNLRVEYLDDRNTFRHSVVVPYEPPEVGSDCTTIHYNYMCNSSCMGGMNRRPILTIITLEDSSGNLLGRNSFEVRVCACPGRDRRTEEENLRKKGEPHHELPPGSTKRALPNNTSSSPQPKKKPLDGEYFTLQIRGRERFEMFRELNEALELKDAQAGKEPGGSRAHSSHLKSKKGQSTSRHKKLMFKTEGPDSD

In the case of `O=C(CCl)c1ccccc1`, the call in experiment [1], in [2], in [4], in [5], in experiment [6] and in experiment [7] was inactive. Moreover, the call in [8], in [9], in [10], in experiment [11], in experiment [13] and in experiment [14] was inactive. In addition, the result in [15], in experiment [16] and in experiment [17] was inactive. Besides, the concentration at half-maximal activity (AC50) is 8.88 µM (active) in experiment [3], 33.4 µM (active) in experiment [12] and 64.3 µM (active) in experiment [14].
As for `C=CC(=O)OCCCCOC(=O)C=C`, the compound was called inactive in experiment [1], in experiment [4], in [6], in [8], in experiment [9] and in experiment [18]. Further, the call in experiment [11], in experiment [19], in experiment [12], in experiment [14], in [15] and in [17] was inactive. Besides, the AC50 was 62.4 µM (active) in experiment [2], 70.5 µM (active) in experiment [3] and 49.6 µM (active) in [13].
`Clc1ccc(-c2ccccc2)cc1`: the result in experiment [1], in [3], in experiment [20], in [4], in experiment [6] and in experiment [7] was inactive. Further, the compound was called inactive in experiment [8], in [9], in experiment [18], in experiment [11], in experiment [19] and in experiment [12]. Moreover, in experiment [10], the AC50 is 152 µM (active).
On to `CCCCOC(=O)CCC(=O)OCCCC`, for which the outcome in experiment [1], in experiment [2], in [20], in experiment [4], in experiment [5] and in experiment [6] was inactive. Besides, the outcome in [9], in experiment [18], in experiment [10], in experiment [12], in experiment [15] and in experiment [17] was inactive.
In the case of `C[C@]12CCC(=O)C(O)=C1CC[C@@H]1[C@@H]2CC[C@]2(C)C(=O)CC[C@@H]12`, the outcome in [1], in [2], in [3], in [20], in [6] and in experiment [7] was inactive. In addition, the outcome in experiment [18], in experiment [10], in experiment [11], in [19], in [13] and in experiment [15] was inactive. Besides, the compound was called inactive in experiment [16] and in experiment [17].
